Experimental data from the supplement of paper PMC6089552.
Out of some 3,200 compounds screened, about 300 (9.4%) showed activity. Shown is part of a subset that was picked to be rich in actives.

System: A673/TR/shEF
Test: cell viability (LOESS-normalised, relative to median of negative controls) (log2 ratio); higher = more viable cells (less compound effect), active = hit call of the paper (over 3 MAD below the median)
Conditions: treatment time: 72 h
Method in brief: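 Viability of A673/TR/shEF Ewing sarcoma cells was determined by CellTiter-Glo luminescence. The cells, at 1,500 per well in 384-well plates, were grown with or without doxycycline from 24 h before compound addition to switch on EWS-FLI1 shRNA knockdown, then exposed for three days to library compounds at two or more concentrations or to DMSO controls. Signals were LOESS-corrected plate by plate, normalised to the negative-control median and log2-transformed.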

[1] = 0.25 µM, library screen: screen1, EWS-FLI1 expression: high (no doxycycline)
[2] = 0.25 µM, library screen: screen1, EWS-FLI1 expression: low (doxycycline-induced shRNA knockdown)
[3] = 2.5 µM, library screen: screen1, EWS-FLI1 expression: high (no doxycycline)
[4] = 2.5 µM, library screen: screen1, EWS-FLI1 expression: low (doxycycline-induced shRNA knockdown)
[5] = 0.25 µM, library screen: screen2, EWS-FLI1 expression: high (no doxycycline)
[6] = 0.25 µM, library screen: screen2, EWS-FLI1 expression: low (doxycycline-induced shRNA knockdown)
[7] = 2.5 µM, library screen: screen2, EWS-FLI1 expression: high (no doxycycline)
[8] = 2.5 µM, library screen: screen2, EWS-FLI1 expression: low (doxycycline-induced shRNA knockdown)
[9] = 0.103 µM, library screen: screen3, EWS-FLI1 expression: high (no doxycycline)
[10] = 0.103 µM, library screen: screen3, EWS-FLI1 expression: low (doxycycline-induced shRNA knockdown)
[11] = 0.308 µM, library screen: screen3, EWS-FLI1 expression: high (no doxycycline)
[12] = 0.308 µM, library screen: screen3, EWS-FLI1 expression: low (doxycycline-induced shRNA knockdown)
[13] = 0.926 µM, library screen: screen3, EWS-FLI1 expression: high (no doxycycline)
[14] = 0.926 µM, library screen: screen3, EWS-FLI1 expression: low (doxycycline-induced shRNA knockdown)
[15] = 2.8 µM, library screen: screen3, EWS-FLI1 expression: high (no doxycycline)
[16] = 2.8 µM, library screen: screen3, EWS-FLI1 expression: low (doxycycline-induced shRNA knockdown)
[17] = 8.3 µM, library screen: screen3, EWS-FLI1 expression: high (no doxycycline)
[18] = 8.3 µM, library screen: screen3, EWS-FLI1 expression: low (doxycycline-induced shRNA knockdown)
[19] = 25 µM, library screen: screen3, EWS-FLI1 expression: high (no doxycycline)
[20] = 25 µM, library screen: screen3, EWS-FLI1 expression: low (doxycycline-induced shRNA knockdown)
[21] = 0.025 µM, library screen: screen2, EWS-FLI1 expression: high (no doxycycline)
[22] = 0.025 µM, library screen: screen2, EWS-FLI1 expression: low (doxycycline-induced shRNA knockdown)
[23] = 25 µM, library screen: screen2, EWS-FLI1 expression: high (no doxycycline)
[24] = 25 µM, library screen: screen2, EWS-FLI1 expression: low (doxycycline-induced shRNA knockdown)

Measured: cell viability (log2)

COC(=O)C1=C(C)N=c2sc(=Cc3cccs3)c(=O)n2C1c1ccc(OC)cc1 (centres undefined)
inactive: [1] 0.0442 | [2] 0.034 | [3] 0.0701 | [4] 0.111

CNC(=O)c1cc2c(cn1)[nH]c1ccccc12
inactive: [5] 0.143 | [6] 0.0456 | [7] 0.152 | [8] 0.0711

CNC(=O)c1ccccc1Sc1ccc2c(/C=C/c3ccccn3)n[nH]c2c1
active: [17] -0.181 | [19] -0.513
inactive: [9] -0.00228 | [10] 0.0386 | [11] 0.0978 | [12] 0.044 | [13] 0.0712 | [14] 0.145 | [15] 0.0241 | [16] 0.188 | [18] 0.195 | [20] -0.0147

CC(C)=CCC[C@@H](C)[C@H]1CC[C@@]2(C)C3=C(CC[C@]12C)[C@@]1(C)CC[C@H](O)C(C)(C)[C@@H]1CC3
inactive: [1] 0.101 | [2] -0.00557 | [3] 0.158 | [4] 0.0178

O=C(O)CCCCCCCn1ccnc1
inactive: [1] 0.124 | [2] 0.0433 | [3] 0.168 | [4] 0.0749

CC1=C(Cl)C(O)=C(Cl)C(=O)C12Oc1cc(O)c(Cl)c(C)c1C2=O (centres undefined)
inactive: [1] 0.065 | [2] 0.0174 | [3] 0.111 | [4] 0.157

CC(=O)OC12CCCC(C)(CCC3C1CC3(C)C)C2 (centres undefined)
inactive: [1] 0.0248 | [2] -0.0723 | [3] 0.116 | [4] -0.0213

CC(=O)OC1(C)CCC23CC1C(C)(C)[C@@H]2CC[C@H]3C (some centres undefined)
inactive: [1] 0.0148 | [2] 0.0289 | [3] 0.15 | [4] 0.0585

Cc1nc(N)sc1-c1ccnc(Nc2ccc(N3CCOCC3)cc2)n1
inactive: [9] 0.0411 | [10] 0.00948 | [11] 0.0424 | [12] 0.0424 | [13] -0.0206 | [14] 0.0867 | [16] 0.0313 | [18] -0.083
active: [15] -0.219 | [17] -0.377 | [19] -0.478 | [20] -0.719

COc1cccc(CN2CCN(Cc3cccc([N+](=O)[O-])c3)CC2)c1
inactive: [1] 0.0814 | [2] 0.112

CC(C)c1c(O)ccc2c1CC[C@H]1[C@@](C)(CO)CCC[C@]21C
inactive: [1] 0.0632 | [2] 0.204 | [3] 0.124 | [4] 0.239

COC(=O)Nc1nc2ccc(Sc3ccccc3)cc2[nH]1
inactive: [21] 0.076 | [22] 0.0311 | [9] 0.039 | [10] 0.0842 | [1] 0.0605 | [2] 0.108 | [5] 0.237 | [6] 0.0195 | [11] 0.0857 | [12] 0.103 | [13] 0.0228 | [14] 0.0229 | [3] 0.101 | [4] 0.0874 | [7] 0.103 | [8] 0.0543 | [16] -0.0556
active: [15] -0.667 | [17] -1.42 | [18] -0.611 | [23] -2.26 | [24] -0.937 | [19] -1.77 | [20] -0.629

CC(C(=O)O)c1ccc(C(=O)c2cccs2)cc1 (centres undefined)
inactive: [1] 0.0835 | [2] 0.0129 | [3] 0.155 | [4] -0.0021

COC(=O)Nc1nc2ccc(C(=O)c3ccccc3)cc2[nH]1
active: [3] -1.65 | [4] -0.988 | [7] -2.05 | [8] -0.641 | [23] -3.34 | [24] -1
inactive: [21] 0.179 | [22] 0.0844 | [1] 0.0977 | [2] 0.025 | [5] 0.114 | [6] 0.0886

COC(=O)Nc1nc2ccc(C(=O)c3cccs3)cc2[nH]1
active: [1] -0.83 | [2] -0.22 | [5] -1.12 | [6] -0.105 | [3] -3.46 | [4] -1.25 | [7] -2.04 | [8] -0.699

CC(C(=O)O)c1cccc(C(=O)c2ccccc2)c1 (centres undefined)
inactive: [9] 0.106 | [10] 0.0412 | [1] 0.12 | [2] -0.0201 | [5] 0.204 | [6] 0.13 | [11] 0.093 | [12] 0.102 | [13] 0.0295 | [14] 0.058 | [3] 0.103 | [4] 0.0158 | [7] 0.122 | [8] 0.173 | [15] 0.145 | [16] 0.11 | [17] 0.0932 | [18] 0.0536 | [19] 0.0365 | [20] 0.131

COc1ccc(NC(=O)/C(=C/c2cccs2)NC(=O)c2cccs2)cc1
inactive: [1] 0.0675 | [2] 0.0437 | [3] 0.0662 | [4] 0.0201

COC(=O)c1ccccc1
inactive: [1] 0.0726 | [2] 0.05 | [3] 0.155 | [4] 0.0447
